Bioassay records from PubChem BioAssay.
Shown are actives, neighbours in structure and some others; about 10% of the full set was active somewhere.
MCF10A rereplic – induces DNA re-replication in MCF 10a normal breast cells | MCF 10A DNA re-replication, Hoechst nuclear intensity, 48 h | Potency, µM (doses to about 46.1 µM), for the others: top-dose activity, positive = re-replication, most hits filed as activators | hit rate 2.9% among 350,000 | AID 624296; note: % of control where 0% means no effect; nearly all actives have a fitted effect of over 50% in size
ELG1 DNA repair – inhibitors of ELG1-dependent DNA repair in HEK293T cells; HEK293T ELG1-luciferase reporter, luminescence, 16 h; DNA damage induced by 5-fluorouridine; Potency, µM (series often up to 46.1 µM), without a hit: top-dose activity change, negative = inhibition, actives largely listed as inhibitors; hit rate 2.3% among 330,000; AID 504467; note: % is set by controls: 0 for no effect and ±100 for the full control effect; nearly all actives have a fitted effect of over 55% in size
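Step one: seed 2,000 cells per well. Step two: pin-transfer compound or DMSO alongside 5-fluorouridine. Step three: incubate 16 hr, 37 °C, 5% CO2. Step four: add ONE-Glo, wait 30 min, read luminescence.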
RORg inh – inhibitors of mouse ROR gamma transcriptional activity. hit rate 5.4% among 310,000. Potency, µM (highest dose often 53.6 µM), inactives show at the top dose activity change, negative = inhibition, actives largely listed as inhibitors. Drosophila S2 Gal4-RORgamma UAS-luciferase reporter, 20 h. P51450; note: % is set by controls: 0 for no effect and ±100 for the full control effect; nearly all actives have a fitted effect of over 60% in size
Target sequence (P51450 whole entry, looked up, the tested form may be a part): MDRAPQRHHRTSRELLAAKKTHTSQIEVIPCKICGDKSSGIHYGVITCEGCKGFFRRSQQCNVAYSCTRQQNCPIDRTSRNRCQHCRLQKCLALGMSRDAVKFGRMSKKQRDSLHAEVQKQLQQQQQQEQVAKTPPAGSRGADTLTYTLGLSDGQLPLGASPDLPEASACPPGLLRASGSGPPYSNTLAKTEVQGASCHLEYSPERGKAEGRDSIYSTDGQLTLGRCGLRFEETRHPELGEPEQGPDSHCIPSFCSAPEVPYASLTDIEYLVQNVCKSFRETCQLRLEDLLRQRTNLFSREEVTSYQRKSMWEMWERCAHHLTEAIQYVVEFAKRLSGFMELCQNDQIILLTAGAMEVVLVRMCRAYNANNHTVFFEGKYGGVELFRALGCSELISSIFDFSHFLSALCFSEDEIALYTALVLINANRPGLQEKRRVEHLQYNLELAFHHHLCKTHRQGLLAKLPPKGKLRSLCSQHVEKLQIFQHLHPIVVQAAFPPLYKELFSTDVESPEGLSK
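Schneider cells (Drosophila), stable Gal4 DBD–ROR gamma + UAS-luc; 1 hr cmpd preincubation; Cu2+ induction 700 uM final; 20 hr ambient; luminescence.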
VP16 counter – inhibits Gal4-VP16 luciferase reporter, ROR gamma counter-screen; hit rate 3.5% among 310,000; Drosophila S2 Gal4-VP16 UAS-luciferase, luminescence, 20 h; Potency, µM (series often up to 53.6 µM), without a hit: top-dose activity, negative = inhibition, usual class: inhibitors;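 note: Gal4-VP16 expression switched on by copper sulfate through the metallothionein promoter; % is set by controls: 0 for no effect and ±100 for the full control effect; nearly all actives have a fitted effect of over 50% in size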
SW480 rerep – DNA re-replication induction in SW480 cells. SW480 DNA re-replication, Hoechst DNA content imaging, 48 h. Potency, µM (highest dose often 46.1 µM), for inactives: at the highest dose re-replication activation, actives largely listed as activators. hit rate 1.8% among 340,000. AID 624297; note: % of control where 0% means no effect; nearly all actives have a fitted effect of over 55% in size
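SW480 cells exposed to compounds for 48 hr at 37 C, 5% CO2, then Hoechst-stained 40 min. Nuclear DNA content imaged by fluorescence scanning (405 nm excitation, 500-530 nm emission); re-replication scored as increased high-intensity nuclei.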
An asterisk follows results filed as active; ? = inconclusive; nt = no result given; [ ] = remark or other dose. Calls come from the whole dose curve; as a rule, active = well fitted curve in the direction sought with a large enough effect; inconclusive = small, poorly fitted or top-dose-only effect, or another doubt; inactive = no such curve, though single readings can be large; an effect the other way counts as inactive or inconclusive. Potency is the fitted concentration of half-maximal effect.

SMILES | MCF10A rereplic | ELG1 DNA repair | RORg inh | VP16 counter | SW480 rerep
O=c1cc(-c2ccccc2Cl)oc2c(NS(=O)(=O)c3cc(Cl)cc(Cl)c3O)ccc(O)c12 | -31.8% | ? | ? | 5.01µM* | 20.4%
Cc1ccc(NC2=C/C(=N/S(=O)(=O)c3cccs3)c3ccccc3C2=O)cc1C | ? | ? | ? | -27.7% | -5.0%
Cc1cc(C)cc(OCC(=O)OCC(=O)NC2CC2)c1 | -10.4% | 5.3% | nt | nt | -0.8%
CCOc1ccc(/C=C/C(=O)OCC(=O)NCCc2ccc(OCC)c(OCC)c2)cc1OC | 0.0% | -12.6% | nt | nt | -1.8%
CC(=O)N1CCc2cc(S(=O)(=O)NC3CCCc4ccccc43)ccc21 (stereo not given) | -4.5% | ? | ? | 20µM* | -0.4%
CCCn1c(SCC(=O)NCc2ccc(F)cc2)n[nH]c1=O | -3.9% | -2.1% | -6.1% | -7.3% | -0.1%
CCOc1ncccc1C(=O)N(CC)CC(=O)NCc1ccc(Cl)cc1 | 2.7% | -1.0% | 11.7% | 5.1% | -1.7%
Cc1cc(C)cc(C(=O)NC(=S)Nc2cccnc2)c1 | 0.0% | ? | 10µM* | ? | -6.6%
CCN1CCN(C(=O)C2CCN(S(=O)(=O)c3ccc4c(c3)NC(=O)C(C)S4)CC2)CC1 (stereo not given) | -0.5% | 9.1% | -13.1% | -14.8% | -10.6%
COc1cc(C(=O)N/N=C(\C)c2ccc3c(c2)OCO3)cc(OC)c1OC | 4.11µM* | -22.1% | -22.5% | -5.7% | 2.59µM*
O=C(Cc1ccccc1)NCCc1cccc(Cl)c1 | -181.2%[0.0737 µM] | 14.9% | ? | -19.6% | -1.5%
CCCC(=O)N1N=C(c2ccccc2)CC1c1cn(C)c2ccccc12 (stereo not given) | 23.1µM* | ? | -1.8% | -4.4% | ?
O=C(Nc1nccs1)c1cn(-c2ccccc2)nc1-c1ccccc1 | 7.7% | ? | 7.08µM* | ? | 23.3%
Cn1cc(CN2CCCC(C(=O)Nc3cccc(-c4cc5ccccc5[nH]4)c3)C2)cn1 (stereo not given) | ? | 2.5% | -18.8% | -15.7% | ?
O=c1[nH]c2ccccc2c(O)c1-[n+]1ccccc1 | ? | 10.7% | -1.8% | -3.0% | -14.6%
COc1cccc(/C=N/NC(=O)c2ccncc2)c1OC(=O)c1ccc(Br)cc1 | 14.6µM* | ? | 5.01µM* | 11.2µM* | 26.1%
CCOC(=O)c1cnc(-n2nc(C)cc2C)[nH]c1=O | 7.6% | -7.2% | 6.31µM* | -26.8% | 5.4%
S=C(NN=Cc1ccccn1)N(Cc1ccccn1)Cc1ccccn1 | 13µM* | nt | nt | nt | 5.8µM*
O=C(CSc1nc2c(c(=O)n1-c1ccccc1)SCC2)N1CCOCC1 | 0.2% | 3.4% | -11.3% | 7.1% | -23.9%
O=C(Nc1cccc(S(=O)(=O)N2CCOCC2)c1)c1ccc(N2CCOCC2)c([N+](=O)[O-])c1 | 21.6% | ? | 38.4% | -7.3% | -9.5%
COC(=O)c1ccc(NS(=O)(=O)c2cc(-c3cc(C)no3)ccc2OC)cc1 | 24.7% | -12.0% | 10.2% | -0.4% | 18.4µM*
O=C(NCCC1=CCCCC1)C1CCC(=O)N(Cc2cccc(C(F)(F)F)c2)C1 (stereo not given) | 16.9% | -0.9% | 1.4% | -10.3% | -1.8%
CCc1cccc(C)c1NC(=S)NCc1ccc2[nH]c(C)cc2c1 | -1.2% | ? | 3.98µM* | 10µM* | 13µM*
O=C(CCCC(=O)N/N=C\c1ccccn1)N/N=C\c1ccccn1 | 9.2% | 3.3% | -2.4% | -2.0% | -3.0%
COc1ccc2cc(C3(C)NC(=O)N(CC(=O)NCC(F)(F)F)C3=O)ccc2c1 (stereo not given) | 3.0% | 26.5% | 3.3% | 3.0% | -8.1%
COc1ccc(CNC(=O)COC(=O)[C@H](Cc2c[nH]c3ccccc23)NC(=O)c2cccs2)cc1 | ? | 13.2% | -6.5% | -4.3% | 0.8%
CCOC(=O)c1cnn2cc(-c3[nH]ncc3[N+](=O)[O-])cnc12 | -3.0% | ? | 11.1% | 18.0% | -3.7%
CC1(C)C(=O)NC2=C1C(=O)C(=O)c1ccccc12 | nt | nt | 1.41µM* | 2.82µM* | nt
C[C@@H](C(O)c1ccccc1)N(C)C(=O)CCc1ccccc1 (stereo not given in full) | ? | -0.7% | 9.2% | 2.8% | -9.6%
